Active and inactive are the calls of the source. Unless noted, no stated cut-off is given here; in the data, active means inhibition above about 80%; inactive means the rest.
Experiments:
[1] = growth inhibition, single agent or in combination, cell-based, chromothripsis tumors, cisplatin or BGB combos (AID 1671449); conditions: LFS_MB_P medulloblastoma cells;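 further: cells exposed for 96 hours; 0% = vehicle DMSO and 100% = killing by high DMSO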
[2] = growth inhibition, single agent and combos, cell-based, chromothripsis tumors, cisplatin or BGB combos (AID 1671450); conditions: HDN33 neuroblastoma cells, stronger effect = higher value;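 further: cells exposed to compound for four days; 0% = vehicle DMSO and 100% = cell killing by high DMSO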
[3] = growth inhibition, single agents and combos, ICB984, cell-based, cisplatin or BGB combos, synergistic combos for chromothripsis tumors (AID 1671451; call rule not given here;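 further: cells exposed for 96 hours before readout; 0% = vehicle DMSO and 100% = killing by high DMSO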); conditions: ICB984 medulloblastoma cells, drug combinations, stronger effect = higher value
[4] = growth inhibition, single agents and combos, LFS_MB_1R, cell-based, cisplatin or BGB combos, synergistic combos for chromothripsis tumors (AID 1671452); conditions: LFS_MB_1R medulloblastoma cells, stronger effect = higher value;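 further: cells exposed for 96 hours before readout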
[5] = growth inhibition, single agents and combos, HTB85, cell-based, BGB or cisplatin IC20 combos, synergistic combos for chromothripsis tumors (AID 1671453); conditions: HTB85 osteosarcoma cells, drug combinations, stronger effect = higher value;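 further: cells exposed for 96 hours before readout; 0% = vehicle DMSO and 100% = high DMSO killing control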
[6] = growth inhibition, single agents and combos, CRL2098, cell-based, BGB or cisplatin IC20 combos, synergistic combos for chromothripsis tumors (AID 1671454); conditions: CRL2098 osteosarcoma cells, drug combinations, stronger effect = higher value;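 further: cells exposed for 96 h before readout; 0% = vehicle DMSO and 100% = killing by high DMSO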
[7] = growth inhibition, single agents and combos, HD-MB03, cell-based, BGB or cisplatin IC20 combos, synergistic combos for chromothripsis tumors (AID 1671455; in the data active means inhibition above about 83%;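 further: 0% = vehicle DMSO and 100% = high DMSO as cytotoxic control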); conditions: HD-MB03 medulloblastoma cells, stronger effect = higher value
[8] = growth inhibition, single agents and combos, UWB1.289, cell-based, BGB or cisplatin combos, synergistic combos for chromothripsis tumors (AID 1671456); conditions: UWB1.289 ovarian carcinoma cells, stronger effect = higher value;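 further: cells exposed to compound for four days; 0% = vehicle DMSO and 100% = killing by high DMSO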
[9] = growth inhibition, single agents and combos, LFS_MB_2R, cell-based, cisplatin combos, synergistic combos for chromothripsis tumors (AID 1671457); conditions: LFS_MB_2R medulloblastoma cells, stronger effect = higher value;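 further: cells exposed to compound for four days before readout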
[10] = growth inhibition, MDA-MB-436, cell-based, BGB or cisplatin combos, synergistic combos for chromothripsis tumors (AID 1671458; call rule not given here;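 further: cells exposed for 96 hours; 0% = vehicle DMSO and 100% = killing by high DMSO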); conditions: MDA-MB-436 breast carcinoma growth inhibition, drug combinations, stronger effect = higher value
[11] = UWB1.289_BRCA1 ovarian cancer growth, cell-based, BGB or cisplatin combinations (AID 1671459); conditions: UWB1.289 BRCA1 ovarian carcinoma, drug combinations, stronger effect = higher value
[12] = drug combination toxicity in non-malignant astrocytes – cell-based, BGB or cisplatin IC20 combos, cytotoxicity control for chromothriptic childhood tumor combination screen (AID 1671460); conditions: Human astrocytes, viability inhibition, drug combinations, at 0.5 µM, stronger effect = higher value;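 further: cells exposed to compounds for 96 hours before viability readout; 0% = vehicle and 100% = killing control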
[13] = BT084 cell growth, single and combined drugs, ICGC_MB145, cisplatin and BGB IC40 combos (AID 1671461); conditions: BT084 medulloblastoma cells, drug combinations, stronger effect = higher value;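 further: cells exposed to drugs for 96 hours; 0% = vehicle DMSO and 100% = high DMSO full killing control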
[14] = RCMB18 cell growth, single agent and combined, cisplatin and BGB IC40 combos (AID 1671462); conditions: RCMB18 medulloblastoma cells, stronger effect = higher value;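 further: cells exposed to compound for four days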
[15] = CRL1545 cell growth, single agent and combined, cisplatin and BGB IC20 combos (AID 1671464); conditions: CRL1545 osteosarcoma cells, stronger effect = higher value;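 further: cells exposed to compound for 96 hours before readout; 0% = vehicle DMSO and 100% = high DMSO killing control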
[16] = galactose survival enhancers in mitochondrial complex I cybrids – cell-based, galactose medium, ATP luminescence, primary screen (AID 1645843;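 active means z-score of at least 1.8 in each of two replicates, scored against plate mean and spread of sample wells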;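 further: positive z means more ATP and so rescue of galactose-driven cybrid death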); conditions: complex I mutant cybrid cells, 72 h, stronger effect = higher value
[17] = at 0.5 µM, stronger effect = higher value
[18] = measured here: combination with BGB IC20, at 0.005 µM
[19] = measured here: combination with BGB IC40, at 0.005 µM
[20] = measured here: combination with BGB IC40, at 0.05 µM
[21] = measured here: combination with cisplatin, at 0.5 µM, stronger effect = higher value
[22] = measured here: combination with cisplatin, at 5 µM, stronger effect = higher value
[23] = measured here: with BGB IC20 combination, at 0.5 µM
[24] = measured here: with cisplatin IC20 combination, at 0.5 µM
[25] = measured here: 5 uM single agent, at 5 µM
[26] = measured here: combination with cisplatin, at 0.5 µM
[27] = measured here: combination with cisplatin, at 5 µM
[28] = measured here: with BGB IC20, at 0.5 µM
[29] = measured here: with BGB IC20, at 5 µM
[30] = measured here: with cisplatin IC20, at 0.5 µM
[31] = measured here: with cisplatin IC20, at 5 µM
[32] = measured here: combination with BGB at IC20, at 0.5 µM
[33] = measured here: combination with cisplatin at IC20, at 0.5 µM
[34] = measured here: combo with BGB at IC20, at 0.5 µM
[35] = measured here: combo with cisplatin at IC20, at 0.5 µM
[36] = measured here: inhibition with BGB combination, at 0.05 µM
[37] = measured here: inhibition with cisplatin combination, at 0.05 µM
[38] = measured here: BGB combination, at 0.5 µM
[39] = measured here: BGB combination, at 5 µM
[40] = measured here: cisplatin combination, at 0.5 µM
[41] = measured here: cisplatin combination, at 5 µM
[42] = BGB combination, concentration series, at 5 µM
[43] = cisplatin combination, concentration series, at 5 µM
[44] = measured here: combo with BGB IC20
[45] = measured here: combo with cisplatin IC20
[46] = cisplatin combination, at 0.5 µM
[47] = measured here: BGB IC40 combination 0.05 uM, at 0.05 µM
[48] = measured here: BGB IC40 combination, at 0.05 µM

O=C(CCCCCCC(=O)NO)NO
inhibition [1, 17]: -16.3% (inactive)
inhibition [1, 18]: 3.43%
inhibition [1, 19]: -7.94%
inhibition [1, 20]: -3.7%
inhibition [1, 21]: -17.1%
inhibition [1, 22]: 37.5%
inhibition ([2]; BGB combo, at 5 µM): 16.4%
inhibition ([2]; at 0.5 µM): -16.1% (inactive)
inhibition ([2]; cisplatin combo, at 5 µM): -6.26%
inhibition [2, 23]: -13.7%
inhibition [2, 24]: -21.3%
inhibition ([2]; single agent, at 5 µM): -0.771%
inhibition ([3]; BGB IC20 combo, at 0.005 µM): -20.4%
inhibition ([3]; BGB IC40 combo, at 0.005 µM): -41.1%
inhibition ([3]; BGB IC40 combo, at 0.05 µM): -25.8%
inhibition ([3]; at 0.5 µM): -27% (inactive)
inhibition ([3]; cisplatin combo, at 0.05 µM): -30.8%
inhibition ([3]; cisplatin combo, at 0.5 µM): -31.2%
inhibition ([3]; cisplatin combo, at 5 µM): -49.1%
inhibition [3, 25]: -5.09%
inhibition ([4]; at 0.5 µM): -25% (inactive)
inhibition [4, 20]: -41%
inhibition [4, 26]: -39.7%
inhibition [4, 27]: -49.3%
inhibition ([5]; at 0.5 µM): -16.4% (inactive)
inhibition [5, 28]: -21.4%
inhibition [5, 29]: 7.58%
inhibition [5, 30]: -13.1%
inhibition [5, 31]: -1.96%
inhibition ([5]; single agent, at 5 µM): 8.05%
inhibition ([6]; at 0.5 µM): -49.2% (inactive)
inhibition [6, 32]: -52%
inhibition [6, 33]: -0.415%
inhibition ([7]; at 0.5 µM): -7.45% (inactive)
inhibition [7, 34]: -12.8%
inhibition [7, 35]: -0.883%
inhibition ([8]; at 0.5 µM): -11.1% (inactive)
inhibition [8, 36]: 12.4%
inhibition [8, 37]: -20.9%
inhibition ([9]; at 0.5 µM): 7.53% (inactive)
inhibition [9, 26]: -13.9%
inhibition [9, 27]: 4.86%
inhibition ([10]; at 0.5 µM): -5.23% (inactive)
inhibition [10, 38]: 0.608%
inhibition [10, 39]: 5.89%
inhibition [10, 40]: -7.76%
inhibition [10, 41]: 14.4%
inhibition [11, 42]: 21.1%
inhibition ([11]; at 0.5 µM): -7.22% (inactive)
inhibition [11, 43]: 38.6%
inhibition [12]: -7.15% (inactive)
inhibition [12, 44]: -3.26%
inhibition [12, 45]: -13%
inhibition ([13]; at 0.5 µM): -7.26% (inactive)
inhibition [13, 46]: -13%
inhibition ([13]; cisplatin combination, at 5 µM): 18.3%
inhibition [13, 47]: -15.2%
inhibition ([13]; single agent, at 5 µM): 28.5%
inhibition ([14]; at 0.5 µM): -4.15% (inactive)
inhibition ([14]; cisplatin combo, at 5 µM): 6.83%
inhibition [14, 48]: -1.04%
inhibition [14, 26]: -1.18%
inhibition ([14]; single agent, at 5 µM): -14.5%
inhibition ([15]; at 0.5 µM): -30.5% (inactive)
inhibition [15, 23]: -55.7%
inhibition [15, 24]: -17.9%
inhibition ([15]; single agent, at 0.05 µM): -50.7%
inhibition ([15]; single agent, at 5 µM): -1.16%

C=C(C)C1CCC2(C(=O)O)CCC3(C)C(CCC4C5(C)CCC(O)C(C)(C)C5CCC43C)C12 (centres undefined)
inhibition [1, 17]: -26.5% (inactive)
inhibition [1, 18]: -25.5%
inhibition [1, 19]: 15.5%
inhibition [1, 20]: -1.2%
inhibition [1, 21]: -45.1%
inhibition [1, 22]: -28.2%
inhibition ([2]; BGB combo, at 5 µM): -9.64%
inhibition ([2]; at 0.5 µM): -2.09% (inactive)
inhibition ([2]; cisplatin combo, at 5 µM): -9.94%
inhibition [2, 23]: -1.87%
inhibition [2, 24]: -3.24%
inhibition ([2]; single agent, at 5 µM): -1.41%
inhibition ([3]; BGB IC20 combo, at 0.005 µM): -15.2%
inhibition ([3]; BGB IC40 combo, at 0.005 µM): -18.6%
inhibition ([3]; BGB IC40 combo, at 0.05 µM): 9.33%
inhibition ([3]; at 0.5 µM): -29.1% (inactive)
inhibition ([3]; cisplatin combo, at 0.05 µM): 9.33%
inhibition ([3]; cisplatin combo, at 0.5 µM): -38%
inhibition ([3]; cisplatin combo, at 5 µM): -7.17%
inhibition [3, 25]: -4.58%
inhibition ([4]; at 0.5 µM): -20% (inactive)
inhibition [4, 20]: -20.5%
inhibition [4, 26]: -33%
inhibition [4, 27]: -12.9%
inhibition ([5]; at 0.5 µM): -2.9% (inactive)
inhibition [5, 28]: -17.7%
inhibition [5, 29]: -3.73%
inhibition [5, 30]: -4.54%
inhibition [5, 31]: 5.41%
inhibition ([5]; single agent, at 5 µM): -0.003%
inhibition ([6]; at 0.5 µM): -11.7% (inactive)
inhibition [6, 32]: -25.6%
inhibition [6, 33]: 19.7%
inhibition ([7]; at 0.5 µM): -2.78% (inactive)
inhibition [7, 34]: -2.46%
inhibition [7, 35]: -4.95%
inhibition ([8]; at 0.5 µM): 0.66% (inactive)
inhibition [8, 36]: -7.77%
inhibition [8, 37]: -4.44%
inhibition ([9]; at 0.5 µM): 0.87% (inactive)
inhibition [9, 26]: -5.32%
inhibition [9, 27]: 12.1%
inhibition ([10]; at 0.5 µM): -18.9% (inactive)
inhibition [10, 38]: -9.2%
inhibition [10, 39]: -5.74%
inhibition [10, 40]: -43.5%
inhibition [10, 41]: 3.21%
inhibition [11, 42]: -4.55%
inhibition ([11]; at 0.5 µM): -1.24% (inactive)
inhibition [11, 43]: -5.38%
inhibition [12]: 6.79% (inactive)
inhibition [12, 44]: -11.2%
inhibition [12, 45]: 21%
inhibition ([13]; at 0.5 µM): -12.4% (inactive)
inhibition [13, 46]: -2.33%
inhibition ([13]; cisplatin combination, at 5 µM): -35.9%
inhibition [13, 47]: 10.4%
inhibition ([13]; single agent, at 5 µM): -5.82%
inhibition ([14]; at 0.5 µM): -0.59% (inactive)
inhibition ([14]; cisplatin combo, at 5 µM): -5.83%
inhibition [14, 48]: 12.3%
inhibition [14, 26]: -32.4%
inhibition ([14]; single agent, at 5 µM): 7.3%
inhibition ([15]; at 0.5 µM): -2.94% (inactive)
inhibition [15, 23]: -13.1%
inhibition [15, 24]: 2.15%
inhibition ([15]; single agent, at 0.05 µM): -25.4%
inhibition ([15]; single agent, at 5 µM): 16.8%

CCCCc1cn(C2CCN(C(=O)C3CC3(CC)CC)CC2)nn1 (centres undefined)
z-score [16]: 0.39 (inactive)

Cc1ccc(-c2nn(CC(=O)Nc3cnn(C)n3)c3ccccc23)c(F)c1
z-score [16]: -0.4 (inactive)

COc1ccc2c(c1)C=C(CNc1cccnc1)CO2
z-score [16]: 0.615 (inactive)
